From PubChem
An excerpt weighted towards active compounds, which were near 2.1% of everything screened.
GSH bead fluor – compound fluorescence on glutathione beads, profiling panel, artefact control, biophysical, 488/530 nm, flow cytometry; GSH beads flow cytometry, compound fluorescence 488/530 nm; active compounds read high; fluorescence (KMESF) at 10 µM; actives 0.25% (n = 190,000); in the data active means fluorescence above about 89;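 further: glutathione beads carrying GST-tagged Bcl family fusion proteins plus one bare bead set; values are compound well signal with DMSO vehicle wells as background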
Avidin fluor – green autofluorescence of compounds with avidin beads – biophysical, 488/530 nm, flow cytometry, artefact control, profiling panel; compound fluorescence 488/530 nm; active compounds read high; fluorescence (KMESF) at 10 µM; actives 0.38% (n = 220,000); in the data active means fluorescence above about 47
EP2 modulator – EP2 receptor modulators, cAMP readout, primary screen, cell-based, HTRF cAMP, PGE2 stimulation | induction, % at 25 µM | actives 0.83% (n = 260,000) | Prostaglandin E2 receptor EP2 subtype (Homo sapiens), P43116 | EP2-expressing cells, cAMP HTRF FRET, PGE2 co-stimulation;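 active means compounds whose cAMP rise, as percent of the full-agonist control response, exceeds 60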;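 further: rat C6 glioma line stably carrying human EP2 under a CMV promoter; the protocol text gives 20 µM as final concentration; 100% = response of wells given 1 µM PGE2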
Target sequence (P43116 whole entry, looked up): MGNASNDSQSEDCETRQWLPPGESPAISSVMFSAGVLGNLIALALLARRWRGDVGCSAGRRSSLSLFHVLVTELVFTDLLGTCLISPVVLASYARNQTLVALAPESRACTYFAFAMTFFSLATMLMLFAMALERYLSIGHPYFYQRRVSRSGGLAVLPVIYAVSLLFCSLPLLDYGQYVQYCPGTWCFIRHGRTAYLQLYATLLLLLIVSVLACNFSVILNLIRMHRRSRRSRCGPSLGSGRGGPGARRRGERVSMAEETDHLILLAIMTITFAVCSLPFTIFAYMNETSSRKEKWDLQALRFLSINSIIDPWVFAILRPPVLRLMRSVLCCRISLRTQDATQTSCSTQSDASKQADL
EP2 antag – human EP2 receptor antagonists, primary screen, TR-FRET cAMP, C6 glioma cells; C6 glioma cells expressing human EP2; cells stimulated with saturating PGE2; inhibition, % at 25 µM; actives 0.52% (n = 260,000); AID 1422, 2008;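 active means percent inhibition above 40 after rounding to a whole number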;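 further: rat C6 glioma host cells with rolipram phosphodiesterase inhibitor present; the protocol text gives 20 µM as final concentration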
HMGR II inh – inhibitors of E. faecalis class II HMGR, primary screen, biochemical, Enterococcus faecalis; HMG-CoA reductase (Enterococcus faecalis, mvaE); purified E. faecalis HMGR, NADPH absorbance 340 nm kinetic; inhibition, % at 10 µM; actives 0.41% (n = 190,000); AID 1066, 2008;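 active means inhibition above a set limit, the median over all tested compounds plus 3 SD, cut at about 9.5% in these data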;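 further: enzyme runs in reverse so mevalonate oxidation gives rising NADPH absorbance; 0% = complete reaction with DMSO and 100% = background rate lacking mevalonate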
EP2 confirm – cAMP induction in EP2, EP4, beta2-AR and parental cells, confirmation, counter-screen for EP2 modulator project, cell-based, five parallel assays, C6 glioma, HEK293; actives 47% (n = 1,300); calls only at 20 µM (by protocol); AID 1080, 2008; cAMP HTRF induction; plus low (about EC15) PGE2 agonist; shares compounds with EP2 modulator;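 active means cAMP induction above 50% in the main assay while under 30% in all four parallel counter assays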;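 further: rat C6 glioma cells stably expressing human EP2 receptor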
Numbers without * were called inactive; i = inactive; . = not tested or not shown; + = active, no number.

SMILES | GSH bead fluor | Avidin fluor | EP2 modulator | EP2 antag | HMGR II inh | EP2 confirm
CSc1nnc(-c2ccc(F)cc2)o1 | 16 | 31 | 72* | 20 | 4 | i
Cc1ccc(C(C)C)c(OCCn2c(=O)oc3ccccc32)c1 | 24 | 12 | 61* | 12 | -1 | i
O=c1c(O)c(-c2ccccc2)oc2ccc3occc3c12 | . | . | 74* | 9 | . | +
Cc1sc2ncnc(N3CCCCC3)c2c1C | 16 | 6 | 26 | 5 | 0 | .
Cc1cccc(C)c1N1CCN(c2ccc3nnc(C(F)(F)F)n3n2)CC1 | 4 | 7 | 70* | 4 | -1 | +
C=CCSc1nc2ccccc2n1S(=O)(=O)c1ccc(C)cc1 | 19 | 3 | 67* | 11 | -3 | +
C#CCN1C(C)=C(C(=O)OC)C(c2cccc([N+](=O)[O-])c2)C(C(=O)OCC)=C1C (stereo unspecified) | . | . | 52 | 9 | . | i
C#CCn1c(S(=O)(=O)Cc2ccc(F)cc2)nc(-c2ccccc2)c1-c1ccccc1 | 35 | 11 | 65* | 5 | -1 | +
CCc1nc(N2CCCCC2)c2oc3ccccc3c2n1 | 31 | 12 | 76* | 8 | 2 | i
Cc1ccccc1S(=O)(=O)c1c(C)cc(C)n(C(C)C)c1=O | 48 | 7 | 71* | 3 | 5 | +
O=C(Nc1ccc(S(=O)(=O)N2CCOCC2)cc1)c1ccco1 | 32 | 18 | 4 | 6 | -7 | .
CC(C)Oc1ccc(C2C(C#N)=C(N)OC3=C2C(=O)CC(C)(C)C3)cc1 (stereo unspecified) | . | . | 25 | 11 | . | .
C=CCOc1ccccc1NC(=O)c1nc(-c2ccc(F)cc2)oc1C | . | . | 4 | 7 | . | .
COc1cc2ccccc2cc1C(=O)Nc1ccc(-c2nn3c(C)nnc3s2)cc1C | . | . | -7 | 10 | . | .
CCOC(=O)c1c(-c2cccs2)csc1NC(=O)CN1CCOCC1 | 55 | 10 | 69* | 11 | -1 | i
CC(=O)N1c2ccc3ccccc3c2C(C)CC12CCCCC2 (stereo unspecified) | 15 | 5 | 55 | 4 | -3 | .
CCCCC[C@H](O)/C=C/[C@@H]1[C@@H](C/C=C\CCCC(=O)OC)[C@@H](O)C[C@H]1O | 19 | 3 | 52 | 10 | -5 | .
O=C1CC(=O)CC(c2ccccc2)C1 | 17 | 9 | 10 | 7 | -3 | .
CCOC(=O)c1c(-c2ccccc2)oc2ccc(OC)cc12 | 18 | 23 | 69* | 21 | 2 | +
CCC(=O)Oc1ccc2c(C)cc(=O)oc2c1C(=O)c1ccccc1 | 5 | 2 | 69* | 2 | 0 | i
O=c1c2c(n3cnnc3n1C1CCCCC1)-c1ccccc1CC21CCCCC1 | 15 | 7 | 68* | 9 | 3 | +
COc1ccc(S(=O)(=O)N2CCC(C(=O)NCCCOC(C)C)CC2)cc1 | . | . | -10 | 14 | . | .
CCCCn1c(C)cc(C)c(S(=O)(=O)c2ccccc2C)c1=O | 48 | 7 | 78* | 11 | 0 | +
CCOc1ccccc1-c1nc2c([nH]1)c(=O)n(C)c(=O)n2C | 28 | 8 | 35 | 4 | -4 | .
Cc1oc(-c2ccccc2)cc1C(=O)Nc1cccc(/C=C\C(=O)O)c1 | 9 | 16 | 82* | 10 | 0 | +
SMILES | GSH bead fluor | Avidin fluor | EP2 modulator | EP2 antag | HMGR II inh | EP2 confirm
Cc1ccc(C2(C(=O)N[C@H](Cn3nc(C4CC4)ccc3=O)C(C)C)CC2)cc1 | . | . | 23 | . | . | .
N#CCSc1nc2sc3c(c2c(=O)n1C1CCCCC1)CCCC3 | 14 | 11 | 73* | 16 | 0 | +
Cc1cc(SCC(=O)NCCC2=CCCCC2)nc2ccccc12 | 17 | 1 | 70* | 5 | -4 | i
CCCCNC(=O)CN1C(=O)NC(CCc2ccccc2)C1=O (stereo unspecified) | 14 | 12 | 12 | 8 | -7 | .
COc1ccc(-c2nn3c(-c4ccccc4)nnc3s2)cc1 | 36 | 14 | 81* | 4 | -3 | +
FC(F)(F)c1cccc(/C=N/NC(=S)NC2CCCCC2)c1 | 7 | 20 | 80* | 4 | -3 | +
Cc1nc(NC(C)c2ccccc2)c2c3c(sc2n1)CCC3 (stereo unspecified) | 11 | 7 | 71* | 7 | 1 | i
CCCOc1ccc(-c2nnn(CC(=O)N3CCCC(C)C3)n2)cc1 (stereo unspecified) | . | . | -15 | 3 | . | .
CCOC(=O)c1c(NC(=O)c2ccc(N3C(=O)[C@@H]4[C@H](C3=O)[C@H]3C=C[C@@H]4C3)cc2)sc2c1CC(C)CC2 (stereo partly specified) | 9 | 4 | 55 | 17 | -1 | i
CCOC(=O)c1sc2nccc(N(C)C)c2c1N=CNOCc1ccccc1 | 57 | 13 | 74* | 10 | -1 | +
C[C@H](CCC(=O)O)[C@@H]1CC[C@@H]2[C@H]3CC[C@@H]4C[C@H](O)CC[C@@]4(C)[C@@H]3CC[C@]21C | . | . | 51 | 35 | . | i
Cc1ccc2cc(CN(Cc3ccc(F)cc3)Cc3nnnn3C3CCCC3)c(=O)[nH]c2c1 | 10 | 8 | 57 | 3 | 4 | .
CCOC(=O)c1c(NC(=O)CSc2nnnn2-c2ccccc2)sc2c1CCC(C)C2 (stereo unspecified) | 6 | 7 | 39 | 9 | 0 | .
CC(C)CN(Cc1c(O)ccc2ccccc12)CC(C)C | 18 | 10 | 2 | 12 | 1 | .
CC12CCC(C(=O)N(CSC(=S)N/N=C\c3ccccc3Cl)C1=O)C2(C)C (stereo unspecified) | 12 | 6 | 70* | 23 | -2 | i
COc1ccc(NC(=O)CSc2nc(-c3ccc(C)cc3)cc(C(F)(F)F)c2C#N)cc1 | 8 | 29 | 16 | 10 | -2 | .
Cc1ccc2[nH]c(=O)c(CN(Cc3cccs3)Cc3nnnn3CC3CCCO3)cc2c1 (stereo unspecified) | 20 | 5 | -10 | 5 | -5 | .
Cc1cc2n(n1)C(c1ccccc1C(F)(F)F)Nc1ccccc1-2 (stereo unspecified) | . | . | 28 | 6 | . | .
C[C@H](C(=O)c1ccccc1)[C@@H](c1ccccc1)N1CCOCC1 | . | . | 56 | 12 | . | +
CCc1nc(N2CCCCC2C(=O)O)c2oc3ccccc3c2n1 (stereo unspecified) | . | 8 | -16 | 6 | . | .
COc1ccccc1-c1cc(C(=O)NC(C)Cc2cccs2)no1 (stereo unspecified) | . | . | -88 | 11 | . | .
CC(=O)Nc1ccc(C(=O)Nc2nc3ccc(Cl)cc3s2)cc1 | . | . | -1 | 15 | . | .
Cc1sc(NC(=O)c2ccccc2F)c(CN2CCCCC2C)c1C (stereo unspecified) | 13 | 6 | 79* | 10 | 0 | +
CC(=O)O[C@@H]1c2c(ccc3ccc(=O)oc23)OC(C)(C)[C@@H]1OC(=O)CC(C)C | . | . | 64* | 10 | . | +
Clc1ccc(CN2CCC(Cc3ccccc3)CC2)cc1 | 11 | 13 | 27 | 7 | -1 | .
Cc1noc(C)c1CSc1nc2ccccc2s1 | 27 | 25 | 4 | 12 | 0 | .
